From PubChem
Sampled rows, rich in hits. Any-hit rate of the full collection: about 5.4%.
IMPase cell inh: cell-permeable inhibitors of inositol monophosphatase (IMPase). CHO-M1 cells, IP1 accumulation, HTRF TR-FRET ratio. inhibition (IP1 accumulation), % at 46.1 µM. 120,000 tested, under 10 active. AID 901; active = well fitted curve in the direction sought with a large enough effect in the signal ratio, not every such curve was filed as active; inconclusive = small, poorly fitted or top-dose-only effect, or a change in a side signal; inactive = no such curve, though single readings can be large or run the other way; the % refers to the signal ratio;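 also: cells stimulated with carbachol in lithium chloride buffer; higher means more IMPase inhibition seen as more IP1 and lower FRET ratio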
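In this qHTS, compounds (final up to 46 uM) act on CHO-M1 cells that are then activated through the M1 receptor with carbachol, in pH 7.4 buffer containing 50 mM LiCl, for 30 min. IP1 accumulation is quantified by the IP-One immunoassay.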
IMPase Li cell: cell-permeable IMPase inhibitors with lithium potentiation | CHO-M1 cells, IP1 TR-FRET (IP-One), carbachol + lithium | Potency, µM (top dose mostly 59.4 µM), hits mostly inhibitors | AID 1457 | actives 0.35% (n = 210,000);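 also: IP1 builds up when IMPase is blocked and the TR-FRET signal falls; nearly all actives have a fitted effect of over 50% in size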
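IP1 accumulation measured by competitive TR-FRET in lysed CHO-M1 cells after 30 min compound exposure at 37C, with a small lithium addition to potentiate weak responses. Hill-equation AC50 from ratio and donor-channel data.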
12-hLO inh: blocks human 12-lipoxygenase activity; P18054; purified 12-hLO, xylenol orange hydroperoxide absorbance; Potency, µM (top dose mostly 57.1 µM), actives largely listed as inhibitors; actives 0.12% (n = 150,000); also: nearly all actives have a fitted effect of over 55% in size
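Purified human 12hLO (150 nM), preincubated 15 min with compound, then 40 uM arachidonic acid for 30 min, room temperature, Hepes pH 7.0 with 0.01% Triton X-100. Hydroperoxide detected by ferrous iron/xylenol orange; 573/405 nm absorbance ratio gives reaction progress.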
HPGD block: blocks human HPGD enzyme activity. P15428. purified HPGD, NADH fluorescence kinetic, PGE2 substrate. Potency, µM, usual class: inhibitors. actives 4.3% (n = 150,000); active = well fitted inhibition curve with a large enough effect, not every such curve was filed as active; inconclusive = small, poorly fitted or top-dose-only effect, or another doubt; inactive = no such curve, though single readings can be large or run the other way
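NADH formation kinetics: reaction with 30 uM PGE2 and 1 mM NAD+ (final), 20 nM enzyme, Tris-HCl pH 8 with Tween 20, after 15 min compound preincubation at room temperature. Fluorescence change, last versus first of five reads.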
ALOX15B inhib: inhibitors of human 15-lipoxygenase 2 (ALOX15B) | O15296 | purified 15hLO-2, xylenol orange hydroperoxide absorbance | Potency, µM (doses to about 57.1 µM), usual class: inhibitors | actives 0.56% (n = 110,000); also: nearly all actives have a fitted effect of over 60% in size
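Read-out: hydroperoxide product oxidises ferrous iron, measured as xylenol orange complex via the 573-to-405 nm absorbance ratio after 30 min. Reaction: 50 nM enzyme, 15 min compound preincubation, 45 uM arachidonic acid, 90 min RT, Hepes pH 7.5 with Triton X-100.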
PNC assembly inh: inhibitors of perinucleolar compartment assembly | PC3M PTB-GFP, PNC prevalence imaging, 16 h; hits give low values | activity change (PNC), negative = inhibition, % at 10 µM | actives 3.1% (n = 140,000) | AID 2417;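 active = readout at or below -70, meaning at least 70% loss of cells showing the perinucleolar compartment, a nuclear body marking cancer cells; inconclusive = readout between -30 and a set limit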
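PC3M cells stably expressing PTB-GFP, 750–1000 cells/well, treated 16 h at 37 °C with compound (23 nl of library stock), in duplicate. After paraformaldehyde fixation and Hoechst stain, imaged at 20x; PNC prevalence scored by image analysis.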
Hits are given with their value; – = inactive; ? = inconclusive; · = not tested or not shown; [ ] = dose if it differs, or a comment. Unless noted, calls follow the shape of the dose curve; as a rule, active = well fitted curve in the direction sought with a large enough effect; inconclusive = small, poorly fitted or top-dose-only effect, or another doubt; inactive = no such curve, though single readings can be large; an effect the other way counts as inactive or inconclusive.

SMILES | IMPase cell inh | IMPase Li cell | 12-hLO inh | HPGD block | ALOX15B inhib | PNC assembly inh
Cn1cccc1C(=O)N1CCC2(CC1)CN(C(=O)Nc1cccc(C#N)c1)C2 | · | ? | – | – | – | ·
O=c1c2ccccc2oc2ccccc12 | · | – | – | ? | – | ·
O=C(N/N=C/c1ccc2c(c1)OCO2)c1cc(-c2ccccc2Cl)nc2ccccc12 | · | – | – | ? | · | –
O=C(CCNS(=O)(=O)c1cccs1)NC1CCN(Cc2ccccc2)CC1 | · | – | · | · | · | ·
CC(C)(CCc1nc2ccccc2[nH]1)C(=O)O | · | – | –[11.4 µM] | – | –[11.4 µM] | ·
COc1ccc2c(c1)C(c1ccc(C)cc1)CC(=O)O2 (stereo not given) | · | – | –[0.00818 µM] | – | –[0.0915 µM] | ·
N#Cc1cnc(SCCc2ccccc2)nc1N | – | – | – | – | – | -83
NCCNc1cccc2ccccc12 | · | – | – | – | – | ·
Cc1ccc2c(c1)nnn2C1CCN(C(=O)c2cccs2)CC1 | – | – | – | – | – | –
COc1cc(NS(=O)(=O)c2ccc(NC(=O)c3ccc(C(C)=O)cc3)cc2)nc(OC)n1 | – | · | · | · | · | ·
c1ccc2c(c1)CCN(c1nc3cc4c(cc3s1)OCO4)C2 | – | – | – | 32µM | – | ?
CC(OC(=O)/C=C/c1ccco1)C(=O)Nc1cccc([N+](=O)[O-])c1 (stereo not given) | – | – | – | ? | · | -84
O=c1c2ccccc2nnn1CSc1ccc2ccccc2n1 | · | – | – | – | · | -104
COc1ccccc1CNC(=O)CSc1ccccc1 | · | – | · | · | · | ·
CCOC(=O)c1sc(=S)n(-c2ccc3c(c2)OCO3)c1N | – | – | – | 7.94µM | – | –
Clc1c(-c2nnc3n2CCCCC3)sc2ccccc12 | – | – | – | 2µM | – | –
O=c1[nH]n(-c2cccc3cccnc23)c(=O)c2ccccc12 | – | – | – | 25µM | – | –
COc1cc(C(C)=O)ccc1Oc1ncnc2c1cnn2-c1cccc(Cl)c1 | · | – | – | – | · | –
O=C(C1CC(c2ccc(F)cc2)=NO1)N1CCCCC1 (stereo not given) | – | – | – | – | · | ?
O=C(COC(=O)c1ccc(O)cc1)NCc1ccc2c(c1)OCO2 | · | – | · | · | · | ·
CC(C)C1S/C(=N/N=C/c2cccs2)NC1=O (stereo not given) | – | – | – | 25µM | – | ?
COc1ccc(OCC(O)CN2C(=O)c3ccccc3S2(=O)=O)cc1 (stereo not given) | – | – | – | – | – | -83
COc1ccc(OC)c(S(=O)(=O)N2CCC(C(=O)N3CCc4ccccc4C3)CC2)c1 | – | – | – | 22.4µM | – | –
c1c[nH]cn1 | · | – | – | – | – | ·
O=C(/C=C/Nc1ccc(Cc2ccc(N/C=C/C(=O)C(F)(F)F)cc2)cc1)C(F)(F)F | – | – | – | – | · | -85.5
SMILES | IMPase cell inh | IMPase Li cell | 12-hLO inh | HPGD block | ALOX15B inhib | PNC assembly inh
CCC1CCCCN1S(=O)(=O)c1ccc(NC(=O)CSc2ncccc2C(=O)O)cc1 (stereo not given) | – | – | – | 14µM | – | –
Cc1ccc(SCC(=O)NCCN2C(=O)CSC2=O)c(C)c1 | – | – | – | – | · | -100
N#Cc1c(-c2cccs2)nc(SCC(=O)c2cccs2)[nH]c1=O | – | ? | – | 15.8µM | – | –
CCCCN=c1scc(-c2ccc3c(c2)NC(=O)CO3)n1N=C1CCCC1 | – | – | – | ? | – | –
O=C(NCCc1nc2ccccc2[nH]1)/C(=C/c1ccco1)NC(=O)c1ccco1 | · | – | – | – | · | ?
Fc1ccc(NC(=S)NCc2cccs2)cc1 | · | – | – | 18µM | · | –
